# Assay results: PubChem BioAssay
# Biological target: Neurogenic locus notch homolog protein 2 (Homo sapiens) (UniProt Q04721)
# Assay: small molecules binding Notch2 protein – biochemical, small-molecule microarray, 635 nm fluorescence, stem cell growth factors, primary screen (AID 1073)
# Details: higher = more signal
# Neurogenic locus notch homolog protein 2 (Homo sapiens), sequence (Q04721 whole entry, looked up): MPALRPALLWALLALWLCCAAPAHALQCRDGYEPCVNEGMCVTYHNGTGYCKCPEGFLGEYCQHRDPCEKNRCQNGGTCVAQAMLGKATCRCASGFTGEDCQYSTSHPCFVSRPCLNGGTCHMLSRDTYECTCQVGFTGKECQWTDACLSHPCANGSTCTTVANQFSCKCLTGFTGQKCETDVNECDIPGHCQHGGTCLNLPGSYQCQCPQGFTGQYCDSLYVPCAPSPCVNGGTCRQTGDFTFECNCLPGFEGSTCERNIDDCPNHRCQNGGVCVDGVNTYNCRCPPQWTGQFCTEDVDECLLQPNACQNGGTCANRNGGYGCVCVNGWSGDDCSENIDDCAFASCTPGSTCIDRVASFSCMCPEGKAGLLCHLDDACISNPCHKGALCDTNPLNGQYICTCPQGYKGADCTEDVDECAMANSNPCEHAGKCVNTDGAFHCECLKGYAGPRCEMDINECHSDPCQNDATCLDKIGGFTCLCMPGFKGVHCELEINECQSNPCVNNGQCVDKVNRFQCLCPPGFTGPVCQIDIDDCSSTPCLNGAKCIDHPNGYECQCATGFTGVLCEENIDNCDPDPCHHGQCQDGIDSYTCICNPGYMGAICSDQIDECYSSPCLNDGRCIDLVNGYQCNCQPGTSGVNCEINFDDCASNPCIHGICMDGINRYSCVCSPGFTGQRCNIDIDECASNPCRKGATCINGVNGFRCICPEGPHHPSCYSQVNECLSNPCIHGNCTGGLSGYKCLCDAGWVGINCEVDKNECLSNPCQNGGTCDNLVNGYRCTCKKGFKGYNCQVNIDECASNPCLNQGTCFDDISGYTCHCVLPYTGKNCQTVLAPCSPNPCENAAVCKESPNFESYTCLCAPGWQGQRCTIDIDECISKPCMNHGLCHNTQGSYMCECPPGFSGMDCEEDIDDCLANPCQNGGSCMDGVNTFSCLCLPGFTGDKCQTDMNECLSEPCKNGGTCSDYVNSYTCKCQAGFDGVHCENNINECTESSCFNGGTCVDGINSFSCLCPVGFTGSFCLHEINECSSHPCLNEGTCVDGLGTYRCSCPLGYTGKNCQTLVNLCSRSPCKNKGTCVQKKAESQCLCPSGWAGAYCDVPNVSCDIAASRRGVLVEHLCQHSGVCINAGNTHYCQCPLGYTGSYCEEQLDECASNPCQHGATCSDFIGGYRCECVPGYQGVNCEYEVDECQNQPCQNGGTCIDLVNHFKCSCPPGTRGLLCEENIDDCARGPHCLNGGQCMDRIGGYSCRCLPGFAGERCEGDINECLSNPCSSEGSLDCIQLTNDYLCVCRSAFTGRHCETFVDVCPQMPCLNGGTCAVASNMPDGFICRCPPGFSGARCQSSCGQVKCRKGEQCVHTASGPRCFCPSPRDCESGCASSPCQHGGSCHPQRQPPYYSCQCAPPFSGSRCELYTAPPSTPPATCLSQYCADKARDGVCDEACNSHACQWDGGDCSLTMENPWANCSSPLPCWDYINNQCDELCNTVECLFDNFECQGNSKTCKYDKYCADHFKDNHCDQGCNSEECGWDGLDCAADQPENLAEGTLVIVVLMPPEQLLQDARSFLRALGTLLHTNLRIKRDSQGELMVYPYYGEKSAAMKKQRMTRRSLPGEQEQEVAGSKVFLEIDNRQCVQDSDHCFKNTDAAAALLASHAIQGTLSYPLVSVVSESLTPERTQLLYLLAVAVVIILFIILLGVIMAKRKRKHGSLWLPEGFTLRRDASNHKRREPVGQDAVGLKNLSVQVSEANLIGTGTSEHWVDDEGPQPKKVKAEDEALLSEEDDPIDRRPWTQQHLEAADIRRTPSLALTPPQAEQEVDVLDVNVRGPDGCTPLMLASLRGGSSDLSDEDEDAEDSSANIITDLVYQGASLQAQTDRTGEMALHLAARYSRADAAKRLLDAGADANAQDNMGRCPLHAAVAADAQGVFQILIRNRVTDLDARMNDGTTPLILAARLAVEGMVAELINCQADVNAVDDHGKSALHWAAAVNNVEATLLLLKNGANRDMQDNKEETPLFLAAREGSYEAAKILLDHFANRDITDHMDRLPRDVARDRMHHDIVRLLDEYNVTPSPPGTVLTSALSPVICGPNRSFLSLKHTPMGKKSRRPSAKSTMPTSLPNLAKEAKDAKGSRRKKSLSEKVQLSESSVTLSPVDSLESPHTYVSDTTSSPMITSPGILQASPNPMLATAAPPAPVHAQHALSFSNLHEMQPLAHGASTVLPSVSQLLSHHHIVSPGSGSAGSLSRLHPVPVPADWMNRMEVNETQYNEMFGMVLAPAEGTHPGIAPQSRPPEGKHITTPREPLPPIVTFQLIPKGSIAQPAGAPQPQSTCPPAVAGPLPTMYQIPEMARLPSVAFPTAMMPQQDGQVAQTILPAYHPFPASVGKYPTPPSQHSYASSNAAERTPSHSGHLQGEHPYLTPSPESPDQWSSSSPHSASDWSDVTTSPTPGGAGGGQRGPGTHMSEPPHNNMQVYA
row,SMILES,composite z-score
1,O=C(OCCF)C1=CCC(c2cccc(Cl)c2)O1 (stereo not given),0.926
2,COC(=O)[C@@]1(Cc2ccc(OC)cc2)[C@H]2c3cc(C(=O)N4CCCC4)n(Cc4ccccn4)c3C[C@H]2CN1C(=O)c1ccccc1,1.66
3,CC(C)=CCCC(C)=CC(O)C1C=CC2C(=O)N(c3ccccc3)C(=O)C2N1Nc1ccccc1 (stereo not given),1.64
4,[N-]=[N+]=NCc1ccccc1[C@H]1OC(c2ccc(OCCCO)cc2)=N[C@@]1(CCS(=O)(=O)c1ccccc1)C(=O)N1CCOCC1,1.63
5,COC(=O)[C@@]1(Cc2ccccc2)[C@H]2c3cc(C(=O)N4CCCC4)n(Cc4ccc(C)o4)c3C[C@H]2CN1C(=O)c1ccccc1,1.54
6,CC(C)OC(=O)CC(=O)CC(O)c1ccc(C#N)cc1 (stereo not given),1.29
7,[N-]=[N+]=NCc1ccccc1C[C@]1(C(=O)O)N=C(c2ccc(OCCCO)cc2)O[C@H]1c1ccccc1,0.0892
8,COC(=O)[C@@]1(Cc2ccc(OC)cc2)[C@H]2c3cc(C(=O)N(C)C)n(Cc4c(OC)[nH]cc(C)c4=O)c3C[C@H]2CN1C(=O)c1ccccc1,1.49
9,O=c1cccc(CCc2ccccc2)o1,-0.321
10,CCCCCCCCCCC(O)C1C=CC2C(=O)N(Cc3ccccc3)C(=O)C2N1n1cnnc1 (stereo not given),0.53
11,COC(=O)C[C@@H]1C[C@H](C)[C@]2(O1)C(=O)N(Cc1ccccc1)c1ccc(NC(C)=O)cc12,0.381
12,C=CCOC(=O)[C@@H]1[C@H]2C(=O)O[C@H](c3ccccc3)[C@H](c3ccccc3)N2[C@H](c2ccc(OCCOC(=O)[C@@H]3C[C@@H]4C(=O)NCC(=O)N4[C@@H]3c3cccc(OCCO)c3)cc2)[C@@]12C(=O)Nc1ccc(I)cc12,1.18
13,CCCC[C@H]1OB(O)C[C@H]2C1=C(C)C[C@H]1C(=O)N(Cc3ccccc3)C(=O)[C@H]12,0.316
14,CC1CC/C=C\[C@H]2OC34C=CCN(Cc5ccccc5)C(=O)[C@H]3N(CCCCCO)C(=O)[C@@H]4C2C(=O)O1 (stereo not given in full),-0.864
15,CN(C)CCCNC(=O)[C@@]1(Cc2ccccc2I)c2ccccc2C(=O)N(Cc2ccccc2C(F)(F)F)[C@H]1c1ccc(CO)cc1,-0.936
16,COc1ccc([Si](C)(C)[C@@H]2[C@@H](CC(=O)N3CCC[C@H]3CO)O[C@]3(C(=O)N(C)c4c(Br)cc(C)cc43)[C@H]2C)cc1,1.04
17,COCC1=C2[C@@H](CCc3ccccc3)OB(O)C[C@@H]2[C@@H]2C(=O)N(Cc3ccccc3)C(=O)[C@@H]2C1,-0.0585
18,COCCOC(=O)N1C(=O)[C@@]2(c3ccccc31)[C@H](C(=O)NC[C@H](O)c1ccccc1)[C@H]1C(=O)O[C@H](c3ccccc3)[C@H](c3ccccc3)N1[C@@H]2c1ccc(OCCO)cc1,1.38

row,SMILES,composite z-score
1,C=CC[C@@H](OC(=O)Nc1ccc(OC)cc1)c1ccc(O)c2ccccc12,0.746
2,COCCOC(=O)N1C(=O)[C@@]2(c3cc(C#CCCO)ccc31)[C@H](c1ccccc1OCCO)N1[C@H](c3ccccc3)[C@H](c3ccccc3)OC(=O)[C@H]1[C@@H]2C(=O)N1CCN(c2ncccn2)CC1,1.55
3,CCC[C@@H]1C=C(C(=O)O)[C@H](c2ccc(C)cc2)N1S(=O)(=O)c1ccc(C)cc1,1.35
4,COc1ccc(C(O)C2C=CC3C(=O)N(c4ccccc4)C(=O)C3N2Nc2ccc([N+](=O)[O-])cc2)cc1OCc1ccccc1 (stereo not given),1.29
5,O=C/C=C/c1ccc2c(c1)OCO2,-0.24
6,CN(C)C(=O)[C@@]1(CCC(=O)OC(C)(C)C)N=C(c2ccc(OCCCO)cc2)O[C@H]1c1ccccc1,-0.282
7,C=C(C(=O)CC[C@H](OC(C)=O)c1ccc(OCCO)cc1)C(C)C,1.49
8,O=c1cccc(C=Cc2ccccc2)o1,-1.03
9,C=CCC(OC(C)=O)[C@@H]1[C@@H](N(Cc2cccc3ccccc23)C(=O)c2cccc3ccccc23)c2cc(OCCCO)ccc2N1C(=O)c1ccc2ccccc2n1 (stereo not given in full),-0.0258
10,COc1ccc(CCNC(=O)[C@@]2(c3ccc([N+](=O)[O-])cc3)CC(=O)N(CC34CC5CC(CC(C5)C3)C4)[C@@H]2c2ccc(CO)cc2)cc1,1.14
11,COCCOC(=O)N1C(=O)[C@@]2(c3ccccc31)[C@H](C(=O)Nc1nc3ccccc3s1)[C@H]1C(=O)O[C@H](c3ccccc3)[C@H](c3ccccc3)N1[C@@H]2c1ccc(OCCO)cc1,0.907
12,CC(C)(C)OC(=O)CC[C@@]1(C(=O)NCCN2CCOCC2)N=C(c2ccc(OCCCO)cc2)O[C@@H]1c1ccccc1,1.28
13,C=CC(COC(C)=O)NS(=O)(=O)c1ccc(Br)cc1 (stereo not given),0.363
14,[N-]=[N+]=Nc1ccccc1[C@H]1OC(c2ccc(OCCCO)cc2)=N[C@@]1(CCS(=O)(=O)c1ccccc1)C(=O)O,0.402
15,CC(C)NC(=O)[C@@H]1c2ccccc2C(=O)N(Cc2ccccc2)[C@H]1c1ccc(CO)cc1,-1.1
16,COCCOC(=O)N1C(=O)[C@@]2(c3cc(C#CCC(C(=O)OC)C(=O)OC)ccc31)[C@H](c1ccc(O)cc1)N1[C@H](c3ccccc3)[C@H](c3ccccc3)OC(=O)[C@H]1[C@@H]2C(N)=O,1.1
17,CC(C)c1ccc(NN2C(C(O)c3cccc(O)c3)C=CC3C(=O)N(c4ccccc4)C(=O)C32)cc1 (stereo not given),1.57
